Assay [1] can be described thus: Tanguay_ZF_120hpf_DP24: Oregon State University Tanguay Lab 24 Hour Post-fertilization zebrafish Assay for Delayed Development (AID 2284390). An outline of the steps: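 Scored at 24 hpf as a binary present/absent call of delayed development by brightfield, with dead embryos not assessed. Embryos (5D wild type, chorion removed with pronase at 4 hpf) dosed statically from 6 hpf at 28 C in 0.64% DMSO.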

Assay [2] is described as follows: Tanguay_ZF_120hpf_AXIS: Oregon State University Tanguay Lab 120 Hour Post-fertilization zebrafish Assay for Axial Malformation (AID 2284398). An outline of the steps:
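Scoring was binary (present or absent) for body-axis defects, judged by brightfield imaging at 120 hpf in surviving larvae. Exposure was static at 28C from 6 hpf in chorion-free 5D wild-type embryos, with 0.64% DMSO vehicle.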

A short description of assay [3]: Tanguay_ZF_120hpf_BRN: Oregon State University Tanguay Lab 120 Hour Post-fertilization zebrafish Assay for Brain Region Malformation (AID 2284402). The procedure, abridged:
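Binary brightfield scoring of brain malformation at 120 hpf in 5D wild-type larvae, chorion removed with pronase at 4 hpf. Static exposure began at 6 hpf, 28C, sealed plates, DMSO 0.64% (vol/vol) as vehicle baseline.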

Assay [4] is described as follows: Tanguay_ZF_120hpf_TCHR: Oregon State University Tanguay Lab 120 Hour Post-fertilization zebrafish Assay for Touch Responsive (AID 2284403). An outline of the steps: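 Binary touch-response calls are made at 120 hpf in 5D wild-type zebrafish larvae. These larvae were dechorionated with pronase and exposed singly from 6 hpf in sealed, dark plates at 28 °C with 0.64% DMSO final; dead embryos are excluded.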

Assay [5] can be described thus: Tanguay_ZF_120hpf_ANY: Oregon State University Tanguay Lab 120 Hour Post-fertilization zebrafish Assay for Any Mortality and Malformation (AID 2284404). An outline of the steps:
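Dechorionated Tropical 5D wild-type embryos, one per well from 6 hpf, static exposure in sealed, dark plates at 28C until 120 hpf, 0.64% DMSO final. Brightfield scoring of mortality and malformations as binary presence/absence, pooling 13 morphology endpoints.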

A short description of assay [6]: CCTE_Padilla_ZF_Score.Edema: CCTE's 144 Hour Post-fertilization zebrafish Assay Score for Edema Malformation, Padilla Lab (AID 2284406). The procedure, abridged: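 Edema scored at 6 dpf by two blinded observers under a stereo microscope, in single outbred wild-type larvae exposed from 6-8 hpf in sealed wells (Hanks', 26C, 14:10 h light) and chemical-free after a 5 dpf rinse.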

Assay [7] can be described thus: CCTE_Padilla_ZF_Score.Spine: CCTE's 144 Hour Post-fertilization zebrafish Assay Score for Spine Malformation, Padilla Lab (AID 2284407). The procedure, abridged: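 Spine malformation scored at 6 dpf by two independent blinded observers under stereomicroscope, after static sealed exposure from 6–8 hpf at 26C in Hanks' solution with rinse on 5 dpf. Positive-direction fit against DMSO control.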

A short description of assay [8]: CCTE_Padilla_ZF_Score.Swim_bladder: CCTE's 144 Hour Post-fertilization zebrafish Assay Score for Swim Bladder Malformation, Padilla Lab (AID 2284408). An outline of the steps: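 Swim bladder inflation scored at 6 dpf by two blinded observers under a stereo microscope. Exposure ran from 6–8 hpf in sealed wells of 10% Hanks' at 26C, with rinsing at 5 dpf; DMSO served as baseline.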

The nature of assay [9]: CCTE_Padilla_ZF_Score.Position: CCTE's 144 Hour Post-fertilization zebrafish Assay Score for Position, Padilla Lab (AID 2284409). An outline of the steps:
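Wild-type zebrafish embryos (with chorions) exposed singly from 6–8 hpf in sealed wells of Hanks' solution at 26C, rinsed at 5 dpf. At 6 dpf, blinded assessors scored abnormal water-column position by brightfield stereomicroscopy, relative to DMSO.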

Assay [10] in a line: CCTE_Padilla_ZF_Score.Living: CCTE's 144 Hour Post-fertilization zebrafish Assay Score for Viability, Padilla Lab (AID 2284410).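 Further: larval death at 6 dpf judged by absent heartbeat or coagulation.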 The procedure, abridged:
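Mortality at 6 dpf, judged as absent heartbeat or coagulation by two blinded observers, after sealed static exposure beginning at 6–8 hpf at 26C. Larvae were rinsed free of chemical at 5 dpf, and activity was fitted relative to DMSO.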

The nature of assay [11]: CCTE_Padilla_ZF_Score.General: CCTE's 144 Hour Post-fertilization zebrafish Assay Score for General Malformation, Padilla Lab (AID 2284411). An outline of the steps:
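Malformation, death and hatching were scored at 6 dpf by two blinded observers under a stereo microscope. Embryos were dosed singly from 6-8 hpf in sealed plates of 10% Hanks' at 26C and rinsed on 5 dpf; DMSO baseline.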

The nature of assay [12]: CCTE_Padilla_ZF_Score.Tail: CCTE's 144 Hour Post-fertilization zebrafish Assay Score for Tail Malformation, Padilla Lab (AID 2284414). The procedure, abridged:
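Tail malformations were scored at 6 dpf by two blinded assessors under a stereo microscope. Chorionated embryos had been exposed from 6-8 hpf in sealed wells of 10% Hanks' at 26 C, then rinsed free of chemical at 5 dpf.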

Assay [13] is described as follows: CCTE_Padilla_ZF_Score.Blood_pooling: CCTE's 144 Hour Post-fertilization zebrafish Assay Score for Blood Pooling, Padilla Lab (AID 2284415). An outline of the steps:
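Blood pooling was scored at 6 dpf under a stereo microscope by two blinded assessors, fitted upward against DMSO. Single embryos were dosed at 6–8 hpf in 10% Hanks', kept sealed at 26C (14:10 h cycle) and rinsed at 5 dpf.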

Active and inactive are the calls of the source. How the source made its calls: active means hit-call score of the fitted dose curve at least 0.9, where 1 is the maximum; inactive means score below 0.9.

Broadly, the AC50 is the concentration giving half of the maximal activity seen.

`FC(F)(F)C(F)(F)C(F)(F)CC1CO1` (stereo not drawn): the result in [1], in [2], in assay [3], in assay [4], in [5] and in [6] was inactive. For the same compound, the compound was classed as inactive in assay [7], in assay [8], in assay [9], in assay [10], in assay [11] and in [12]. The result in assay [13] was inactive.

`OCC(O)CC(F)(F)C(F)(F)C(F)(F)C(F)(F)F` (stereo not drawn): the compound was called inactive in assay [1], in assay [2], in assay [3], in assay [4], in assay [5] and in assay [6]. Further, the call in assay [7], in assay [8], in [9], in assay [10], in [11] and in [12] was inactive. Besides, the result in [13] was inactive.

Regarding `COC(F)(C(F)F)C(F)(F)F` (stereo not drawn), the outcome in assay [1], in assay [2], in assay [3], in assay [4], in assay [5] and in assay [6] was inactive. For the same compound, the call in assay [7], in assay [8], in assay [9], in assay [10], in [11] and in [12] was inactive. Moreover, the result in [13] was inactive.

As to `O=C(O)C(F)(F)C(F)(F)C(F)(F)OC(F)(C(F)(F)F)C(F)(F)F`, the outcome in assay [1], in assay [2], in assay [3], in [4], in assay [5] and in [6] was inactive. For the same compound, the outcome in assay [7], in [8], in [9], in assay [10], in [11] and in assay [12] was inactive. Also, in [13], the outcome was inactive.

Regarding `NC(=O)C(F)(F)C(F)(F)C(F)(F)C(F)F`, the result in assay [1], in assay [2], in [3], in [4], in assay [5] and in [6] was inactive. Moreover, the result in assay [7], in [8], in [9], in assay [10], in [11] and in [12] was inactive. In addition, the compound was called inactive in assay [13].

Consider `CO[Si](C)(CCC(F)(F)C(F)(F)C(F)(F)C(F)(F)C(F)(F)C(F)(F)F)OC`, for which the result in assay [1], in assay [2], in [3], in assay [4], in [5] and in assay [6] was inactive. Further, the compound was classed as inactive in [7], in [8], in assay [9], in assay [10], in assay [11] and in assay [12]. The call in assay [13] was inactive.

Turning to `O=S(=O)(OCC(F)(F)F)C(F)(F)C(F)(F)C(F)(F)C(F)(F)F`, the result in assay [1], in assay [2], in assay [3], in [4], in assay [5] and in [7] was inactive. For the same compound, the result in [9], in [10], in assay [11] and in assay [12] was inactive. In addition, the concentration at half-maximal activity (AC50) in assay [6] is 34.1 µM (active); in [8], 88.8 µM (active); in assay [13] it was 33.3 µM (active).

Regarding `FC(F)(F)C(F)(F)C(F)(F)C(F)(F)C(F)(F)C(F)(F)C(F)(F)CCI`, the compound was called inactive in assay [1], in [2], in [3], in assay [4], in assay [5] and in assay [6]. Also, the result in assay [7], in assay [8], in assay [9], in assay [10], in assay [11] and in assay [12] was inactive. Moreover, the call in [13] was inactive.

Regarding `O=S(=O)(O)CCC(F)(F)C(F)(F)C(F)(F)C(F)(F)F`, the compound was called inactive in assay [1], in assay [2], in assay [3], in [4], in [5] and in assay [6]. Also, the outcome in assay [7], in [8], in assay [9], in assay [10], in assay [11] and in assay [12] was inactive. Further, in assay [13], the compound was called inactive.

With `OCC(F)(F)C(F)(F)C(F)(F)C(F)(F)C(F)(F)C(F)(F)C(F)(F)C(F)(F)CO`, the compound was classed as inactive in assay [1], in assay [2], in [3], in assay [4], in assay [6] and in assay [7]. The outcome in assay [9], in assay [12] and in [13] was inactive. In addition, the half-maximal activity concentration (AC50) in assay [5] was 16.7 µM (active); in assay [8] it was 3.96 µM (active); in [10], 22.2 µM (active); in assay [11], 4.17 µM (active).

Turning to `NC(=O)C(F)(F)C(F)(F)C(F)(F)C(F)(F)C(N)=O`, the compound was classed as inactive in [1], in [2], in assay [3], in assay [4], in assay [5] and in assay [6]. Further, the result in assay [7], in [8], in assay [9], in assay [10], in assay [11] and in assay [12] was inactive. The call in [13] was inactive.

For the origin of these results see PubChem BioAssay (EPA / NIEHS).
